The supplement of paper PMC3545927
Some of the results follow. No count for the full screen is at hand.

Molecular target: furin, P09958
Assay: furin cleavage Z-score vs untreated control; higher = more cleavage, active = 3.5 or more, inactive = 1 or less, 8 variable residues between constant flanks
How it was run: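 In 50 mM HEPES pH 7.5 with CaCl2 and NaCl, purified furin was incubated with bead-anchored 8-mer peptide–cDNA fusions at 1:10 enzyme:substrate in 0.01 ml. Incubation times were 7.5, 15 and 30 min. DNA set free by cleavage was adapter-tagged by PCR and sequenced, with read counts taken as abundance. Log counts relative to furin-free reactions, after lowess adjustment and median absolute deviation scaling, form the cleavage Z-score.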

Sequence of furin, P09958 (P09958 whole entry): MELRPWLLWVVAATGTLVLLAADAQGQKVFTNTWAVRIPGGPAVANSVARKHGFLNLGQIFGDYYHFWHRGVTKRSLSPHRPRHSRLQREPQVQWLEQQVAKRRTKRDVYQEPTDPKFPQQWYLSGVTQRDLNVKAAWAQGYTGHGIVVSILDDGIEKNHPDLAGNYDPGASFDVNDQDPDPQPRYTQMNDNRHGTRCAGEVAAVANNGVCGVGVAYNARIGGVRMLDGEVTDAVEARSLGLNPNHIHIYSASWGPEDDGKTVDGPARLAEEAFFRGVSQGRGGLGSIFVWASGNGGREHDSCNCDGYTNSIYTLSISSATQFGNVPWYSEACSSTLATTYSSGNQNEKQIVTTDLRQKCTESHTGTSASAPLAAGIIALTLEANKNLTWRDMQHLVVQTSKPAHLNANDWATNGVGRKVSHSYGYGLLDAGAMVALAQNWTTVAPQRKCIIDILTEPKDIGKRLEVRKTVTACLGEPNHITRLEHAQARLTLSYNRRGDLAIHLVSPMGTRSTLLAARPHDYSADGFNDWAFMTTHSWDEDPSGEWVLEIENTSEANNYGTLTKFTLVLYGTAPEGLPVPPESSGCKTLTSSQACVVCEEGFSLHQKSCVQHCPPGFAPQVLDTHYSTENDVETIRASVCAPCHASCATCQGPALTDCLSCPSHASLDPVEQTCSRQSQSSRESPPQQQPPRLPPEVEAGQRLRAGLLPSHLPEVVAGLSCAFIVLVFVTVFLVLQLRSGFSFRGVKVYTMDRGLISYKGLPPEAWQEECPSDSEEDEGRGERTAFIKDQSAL

Sequence | furin cleavage Z-score (7.5 min) | furin cleavage Z-score (15 min) | furin cleavage Z-score (30 min)
CALVAFKIMSAGNASASA [HC1092] | -0.725 (inactive) | -0.454 (inactive) | -0.368 (inactive)
CAAPSRRSRSAGNASASA [FS-216] | 9.21 (active) | 8.84 (active) | 7.91 (active)
CAKHSRRRRSAGNASASA [FS-174] | 10.9 (active) | 10.7 (active) | 6.68 (active)
CASSREKRRSAGNASASA [FS-1285] | 0.453 (inactive) | 0.575 (inactive) | 2.39
CASSSRRSRSAGNASASA [FS-1615] | 7.43 (active) | 8.67 (active) | 6.73 (active)
CASSSRRRRSAGNASASA [FS-1286] | 9.8 (active) | 8.59 (active) | 7.58 (active)
CAMEECSRHLAGNASASA [HC1733] | 0.727 (inactive) | 0.671 (inactive) | 1.88
CAALTGTYVYAGNASASA [HC632] | 1.19 | -0.31 (inactive) | -0.691 (inactive)
CAKPDYEPPVAGNASASA [HC1312] | 0.808 (inactive) | -0.123 (inactive) | 0.46 (inactive)
CAEVPCHYPSAGNASASA [HC2369] | 0.223 (inactive) | 1.34 | 1.34
CAVVWCSMSYAGNASASA [HC2028] | 0.181 (inactive) | 0.241 (inactive) | 0.133 (inactive)
CAVQYLYGVGAGNASASA [HC510] | -0.596 (inactive) | -1.07 (inactive) | -0.127 (inactive)
CANEECSQHLAGNASASA [HC1681] | 0.726 (inactive) | 1.58 | -0.0685 (inactive)
CATTPCSMSWAGNASASA [HC1886] | 0.125 (inactive) | 0.0823 (inactive) | 0.51 (inactive)
CADLEDRDRSAGNASASA [HC487] | -0.326 (inactive) | -1.64 (inactive) | -1.38 (inactive)
CAGSSRLDRSAGNASASA [FS-1208] | 1.21 | 1.38 | 0.97 (inactive)
CASDFRRRRSAGNASASA [FS-868] | 9.07 (active) | 7.71 (active) | 7.52 (active)
CAAPVRRDRSAGNASASA [FS-977] | 6.44 (active) | 6.02 (active) | 5.28 (active)
CAGSSRRRRSAGNASASA [FS-1334] | 9.7 (active) | 10.8 (active) | 6.42 (active)
CAGSSREVRSAGNASASA [FS-29] | 2.81 | 4.54 (active) | 4.54 (active)
CAFSSREERSAGNASASA [FS-589] | -0.625 (inactive) | -0.927 (inactive) | -2.43 (inactive)
CALEQALDCEAGNASASA [HC1590] | -1.94 (inactive) | 0.416 (inactive) | -0.45 (inactive)

Sequence | furin cleavage Z-score (7.5 min) | furin cleavage Z-score (15 min) | furin cleavage Z-score (30 min)
CAGLVPRGSAAGNASASA [TR1] | 0.366 (inactive) | -0.466 (inactive) | -0.254 (inactive)
CAMEEQSQHLAGNASASA [HC19] | 0.113 (inactive) | 0.699 (inactive) | 0.674 (inactive)
CAAIPLEVIKAGNASASA [HC850] | -0.209 (inactive) | 0.792 (inactive) | -0.386 (inactive)
CAGFRRFKRSAGNASASA [FS-240] | 8.1 (active) | 5.19 (active) | 7.05 (active)
CALQRRKKKGAGNASASA [FS-1643] | -0.863 (inactive) | -0.718 (inactive) | 0.433 (inactive)
CAPTHYVPESAGNASASA [HC1126] | 1.82 | -1.79 (inactive) | 0.876 (inactive)
CALQRRVKRSAGNASASA [FS-1463] | 3.17 | 3.78 (active) | 1.92
CAPSRRVKRSAGNASASA [FS-1149] | 8.11 (active) | 7.59 (active) | 5 (active)
CAGFRRSMDQAGNASASA [FS-2860] | -0.496 (inactive) | -0.187 (inactive) | 0.074 (inactive)
CANQLRVKRSAGNASASA [FS-554] | 5.48 (active) | 5 (active) | 3.97 (active)
CAEVVTSAWVAGNASASA [HC2203] | -1.33 (inactive) | -0.0621 (inactive) | -0.753 (inactive)
CASTTSRSACAGNASASA [HC1390] | 0.133 (inactive) | -0.0614 (inactive) | -0.754 (inactive)
CALAGLSTLPAGNASASA [HC1048] | 0.519 (inactive) | 1.63 | 0.445 (inactive)
CALKATCTANAGNASASA [HC1266] | 0.615 (inactive) | 2.96 | 1.42
CARTGKVKRSAGNASASA [FS-497] | 10.7 (active) | 9.35 (active) | 8.07 (active)
CACWRRMKRSAGNASASA [FS-1113] | 9.77 (active) | 10.5 (active) | 7.93 (active)
CAKLFRVKRSAGNASASA [FS-1220] | 11.7 (active) | 10.7 (active) | 8.14 (active)
CAECYDAGCAAGNASASA [HC920] | -0.745 (inactive) | 0.00773 (inactive) | -0.466 (inactive)
CAGCPLPPPKAGNASASA [HC1317] | 0.693 (inactive) | -0.374 (inactive) | -0.0504 (inactive)
CAVVPRGVNLAGNASASA [TR7] | 1.05 | -0.803 (inactive) | 1.14
CAMEERSQHLAGNASASA [HC10] | -0.0717 (inactive) | -0.428 (inactive) | 1.49
